High-throughput results as filed in PubChem.
Lassa entry inh: Lassa virus entry inhibition | Potency, µM (doses to about 37.9 µM), most hits filed as inhibitors | Lassa virus pseudotype entry inhibition, cell reporter | AID 540256 | 300,000 tested, 1.2% active; calls by dose curve; tested in HEK293 cells; further: nearly all actives have a fitted effect of over 50% in size
Vaccinia mCherry: vaccinia inhibition (mCherry reporter) | Vaccinia virus mCherry reporter infection, fluorescence | Potency, µM (top dose mostly 36.5 µM), hits mostly inhibitors | 310,000 tested, 0.63% active | AID 720579; calls by dose curve; tested in A549 cells; further: nearly all actives have a fitted effect of over 35% in size
Marburg entry inh: blocks Marburg virus binding to or entry into cells; Marburg virus pseudotyped entry inhibition, cell reporter; Potency, µM (highest dose often 37.8 µM), actives largely listed as inhibitors; 300,000 tested, 1.8% active; calls by dose curve; tested in HEK293 cells
HCMV inh: human cytomegalovirus inhibition; HFF cells, HCMV-luciferase reporter, 72 h; stronger effect = lower value; activity change, negative = inhibition, % at 57.5 µM; 410,000 tested, 4.5% active; in the data active means activity change below about -60%; inconclusive means no clear call, values can overlap the other calls; inactive means above about -39%
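Two-dose cell screen: HFF monolayers treated with compounds and infected with luciferase-expressing HCMV at 1 PFU/cell, 72 h at 37C, then lysed for luciferase measurement.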
FMDV antiviral: foot and mouth disease virus antiviral activity | FMDV antiviral cell-based qHTS | 410,000 tested, 1.2% active | Potency, µM (doses to about 57.9 µM), most hits filed as inhibitors | AID 1159524; calls by dose curve; tested in HEK293T cells; further: read-out not given here; nearly all actives have a fitted effect of over 45% in size
Vaccinia Venus: inhibitors of vaccinia virus (Venus reporter). AID 720580. 330,000 tested, 0.46% active. Potency, µM (highest dose often 36.5 µM), usual class: inhibitors. Vaccinia virus Venus reporter expression, fluorescence; calls by dose curve; tested in A549 cells; further: nearly all actives have a fitted effect of over 30% in size
Each line names hits and unclear results; the compound was inactive in the other large screens. Hits are enriched below; roughly 6.5% of the tested compounds scored in any of these assays.

CCCN1CNc2c(c(=O)[nH]c(=S)n2CCc2cc(C)ccc2C)C1	none (no result: Lassa entry inh, Marburg entry inh, HCMV inh, FMDV antiviral)
Cc1ccc(Sc2ncccc2C(=O)O)cc1C	HCMV inh -67.0, FMDV antiviral inconclusive
COc1cccc(-n2nnc3c(=O)n(Cc4ccc(Cl)cc4)cnc32)c1	Lassa entry inh inconclusive (no result: Vaccinia mCherry, Vaccinia Venus)
Cc1ccc(/C=C/C(=O)NC2=NCCS2)cc1	Lassa entry inh 1.6µM, Marburg entry inh 3.2µM
CC(=O)Oc1cccc(Nc2ncnc3ccccc23)c1	none (no result: Lassa entry inh, Vaccinia mCherry, Marburg entry inh, Vaccinia Venus)
CC(C)c1ccc(NC(=O)CSC2=Nc3ccccc3C3=NC(CC(=O)NC4CCCCC4)C(=O)N23)cc1 (centres undefined)	FMDV antiviral inconclusive (no result: Marburg entry inh)
CS(=O)(=O)c1ccc(C(=O)OCC(=O)N2CCc3ccccc32)cc1[N+](=O)[O-]	none (no result: Lassa entry inh, Marburg entry inh, HCMV inh, FMDV antiviral)
COc1cccc(CNc2ccc([N+](=O)[O-])cc2C)c1	Lassa entry inh inconclusive
COc1ccc(Nc2ncnc3scc(-c4ccc(OC)cc4)c23)cc1	Lassa entry inh inconclusive, Vaccinia mCherry inconclusive, Marburg entry inh 7.3µM, HCMV inh inconclusive, FMDV antiviral inconclusive
COc1ccc(NC(=O)CSc2n[nH]c(C)c2[N+](=O)[O-])cc1	none (no result: Lassa entry inh, Vaccinia mCherry, Marburg entry inh, Vaccinia Venus)
CCOc1ccc2c(c1)c(=O)c(C(=O)c1ccc(CC)cc1)cn2CC(=O)Nc1ccc2c(c1)OCCO2	Marburg entry inh inconclusive
CC1CCN(CC(O)CN2c3ccccc3Sc3ccccc32)CC1 (centres undefined)	FMDV antiviral inconclusive, Vaccinia Venus inconclusive (no result: Lassa entry inh, Marburg entry inh, HCMV inh)
C/C(CC(=O)N1CCCC1)=N\NC(=O)c1cc2ccccc2cc1O	HCMV inh inconclusive (no result: Lassa entry inh, Vaccinia mCherry, Marburg entry inh, Vaccinia Venus)
O=C(N/N=C/c1ccccc1)c1cc(-c2ccc3c(c2)OCO3)n[nH]1	none
CCCCC[C@H](O)/C=C/[C@@H]1[C@@H](C/C=C\CCCC(=O)O)[C@@H](O)C[C@@H]1O	none (no result: Lassa entry inh, Marburg entry inh, HCMV inh)
CCCN(CCC)CC(O)Cn1cc(/C=C/C(=O)c2ccc(Br)cc2)c2ccccc21 (centres undefined)	none
CCCN(CCC)CC(O)Cn1cc(/C=C/C(=O)c2ccc(OC)cc2)c2ccccc21 (centres undefined)	Lassa entry inh inconclusive, Marburg entry inh inconclusive
Cc1ccc(NC(=O)COC(=O)/C(=C/c2cccs2)c2cccs2)cc1S(=O)(=O)N(C)C	Lassa entry inh 11.2µM, Marburg entry inh inconclusive
Cc1cnc(C)c(-c2cccc3c2OC(CNC(=O)CN2C(=O)c4ccccc4C2=O)C3)n1 (centres undefined)	none (no result: Lassa entry inh, Marburg entry inh, HCMV inh)
CCN(CC)CCNC(=O)Cn1nc(Cc2cccnc2)c2ccccc2c1=O	none (no result: Lassa entry inh, Marburg entry inh)
CN(CC(=O)Nc1ccccc1Br)CC(=O)Nc1ccccc1-c1ccccc1	none (no result: Lassa entry inh, Vaccinia mCherry, Marburg entry inh, Vaccinia Venus)
Cc1nc(N2CCCCCC2)c2ccccc2n1	HCMV inh inconclusive (no result: Lassa entry inh, Vaccinia mCherry, Marburg entry inh, Vaccinia Venus)
COC(=O)c1cc(NC(=O)c2ccc(Cn3cc(Cl)cn3)o2)cc(C(=O)OC)c1	Marburg entry inh inconclusive, FMDV antiviral inconclusive
Cc1ccc(CNC(=O)c2c(-c3ccc(Br)cc3)noc2C)o1	none (no result: Marburg entry inh)
Cc1cc(/C=C2/SC(=S)N(c3cccc(Cl)c3)C2=O)c(C)n1-c1cccnc1	Lassa entry inh inconclusive, Vaccinia mCherry inconclusive, Marburg entry inh inconclusive, HCMV inh -93, FMDV antiviral inconclusive, Vaccinia Venus inconclusive
OCC1(Cc2ccc(Cl)cc2)CCN(CCCc2ccccc2)CC1	Lassa entry inh inconclusive, Marburg entry inh inconclusive
CNC(=S)N/N=C/c1ccc(N(C)C)cc1	none
COc1ccccc1CCn1cnc(-c2ccc(OC)c(OC)c2)c1C(C)C	HCMV inh -108.5, FMDV antiviral inconclusive (no result: Lassa entry inh, Marburg entry inh)
C=CCNC(=S)Nc1cc(C)ccn1	HCMV inh -83
CC(C)C(=O)N1CCN(c2ccc(NC(=O)c3ccc4c(c3)OCCO4)cc2Cl)CC1	Lassa entry inh 26µM, Marburg entry inh 6.5µM, HCMV inh -80, FMDV antiviral 11µM (no result: Vaccinia mCherry, Vaccinia Venus)
